Hits are enriched below; roughly 14% of the tested compounds scored in any of these assays.
FBPA Giardia inh – blocks Giardia fructose-bisphosphate aldolase activity; A8B2U2; purified Giardia FBPA; Potency, µM (series often up to 59.6 µM), most hits filed as inhibitors; hit rate 0.71% among 290,000; also: nearly all actives have a fitted effect of over 55% in size
Target sequence (A8B2U2 whole entry, looked up): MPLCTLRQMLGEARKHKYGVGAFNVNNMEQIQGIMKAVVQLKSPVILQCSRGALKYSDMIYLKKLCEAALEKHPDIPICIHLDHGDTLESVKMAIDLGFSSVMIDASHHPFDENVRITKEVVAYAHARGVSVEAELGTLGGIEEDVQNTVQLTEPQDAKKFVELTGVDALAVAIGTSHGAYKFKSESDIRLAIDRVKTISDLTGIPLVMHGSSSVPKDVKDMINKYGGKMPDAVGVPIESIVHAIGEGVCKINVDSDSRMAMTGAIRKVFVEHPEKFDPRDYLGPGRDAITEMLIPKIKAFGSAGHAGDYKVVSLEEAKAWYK
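Giardia FBPA (40 nM reagent) was preincubated 10 min at RT with compound (up to 57.5 uM final), then substrate plus GAPDH/TPI/NAD/arsenate coupling system with diaphorase/resazurin was added; resorufin fluorescence (525/598 nm) was read after 20 min.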
LmPK inh – blocks Leishmania mexicana pyruvate kinase activity. purified LmPK, Kinase-Glo ATP luminescence, 1 h. AID 1721. Potency, µM (top dose mostly 57.5 µM), usual class: inhibitors. hit rate 0.37% among 290,000. Q27686
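In 50 mM imidazole pH 7.2 with 7 mM MgCl2, LmPK (0.1 nM) turned over PEP (0.5 mM) and ADP (0.1 mM) for 1 h at room temperature. Luciferase read-out of ATP.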
NS1 function inh – blocks influenza NS1 protein function; hit rate 0.4% among 270,000; Potency, µM (doses to about 46.1 µM); calls by dose curve; also: actives are rising curves; nearly all actives have a fitted effect of over 50% in size
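Recovery from NS1-induced slow growth read by OD600 in budding yeast switched to galactose assay medium (pH 6.0, -URA) at 1:100 dilution. Compound 23 nl per well; the matching strain lacking NS1 serves as control.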
Shiga inhibitor – Shiga toxin inhibition; inhibition, % at 38.7 µM; AID 2315; hit rate 9.2% among 290,000; Vero cells, Shiga toxin protein synthesis inhibition reporter; in the data active = inhibition mostly above about 28%, no sharp cut-off; inactive = mostly below about 43%
CHX counter – affects cycloheximide protein synthesis inhibition readout, counter-screen; cell reporter, cycloheximide protein synthesis inhibition counterscreen; max response, %; hit rate 12% among 300,000; AID 2314; in the data active = max response mostly above about 13%, no sharp cut-off; inactive = mostly below about 14%; also: read at 38.3 µM for the half of the compounds with a filed dose
Hits are given with their value; – = inactive; ? = inconclusive; · = not tested or not shown; + = active, no number; [ ] = another dose, or the depositor's remark. Unless noted, calls follow the shape of the dose curve; as a rule, active = well fitted curve in the direction sought with a large enough effect; inconclusive = small, poorly fitted or top-dose-only effect, or another doubt; inactive = no such curve, though single readings can be large; an effect the other way counts as inactive or inconclusive.

SMILES	FBPA Giardia inh	LmPK inh	NS1 function inh	Shiga inhibitor	CHX counter
Cc1ccccc1Nc1nnc(SCC2CCCCO2)s1 (centres undefined)	–	?	–	15	55
O=C(CCNc1ccc(F)c(Cl)c1)c1ccco1	–	–	–	–	–
CC(=O)N1N=C(c2cccs2)CC1c1cccs1 (centres undefined)	–	–	–	–	–
Cc1cc(C(F)(F)F)c(C#N)c(N2CCOCC2)n1	–	–	–	–	–
N#Cc1ccccc1OCc1nnc(-c2ccccc2Br)o1	–	–	–	102.9	47.7
CC1=C(C(=O)NCc2ccccc2)C(c2cccs2)NC(=S)N1 (centres undefined)	–	–	–	–	–
Cc1ccc(C(=O)Nc2ccncc2)cc1S(=O)(=O)N1CCOCC1	·	–	–	–	–
COc1ccc(C(=O)Nc2ccccc2C(=O)NCc2cccnc2)cc1OC	–	–	–	–	–
CCn1nc(C)c(CN2CCc3c([nH]c4ccccc34)C2c2ccc(F)c(OC)c2)c1C (centres undefined)	–	–	–	–	16
Cc1cc(C(=O)Nc2ccc(N3CCCC3)c(Cl)c2)ccc1[N+](=O)[O-]	–	–	–	31	47
O=C1/C(=C\c2ccc3c(c2)OCO3)CCC/C1=C/c1ccc2c(c1)OCO2	–	–	–	–	–
Clc1ccc(-c2nc3ccccn3c2CN2CCOCC2)cc1	–	–	–	25.0	20.5
Cc1ccccc1CCN(C(=O)CN1C(=O)c2ccccc2S1(=O)=O)C(C(=O)NCC1CCCO1)c1ccncc1 (centres undefined)	–	–	–	–	–
COc1ccc(-c2cc3c(=O)n(CC(=O)NCCCN4CCC(Cc5ccccc5)CC4)ncn3n2)cc1	·	–	–	45	23
COC(=O)CNC(=O)CCc1nnc(C2(c3ccc(Cl)cc3)CCC2)o1	–	–	–	39	45
COC(=O)c1cc(S(=O)(=O)Nc2cc(OC)cc(OC)c2)c[nH]1	–	–	–	–	–
Cc1ccc(C2CC(c3ccco3)n3ncnc3N2)cc1 (centres undefined)	–	–	–	–	–
C[C@@](O)(CNS(=O)(=O)c1ccccc1)c1ccccc1	·	·	–	·	·
CC1(O)CC2C(CC1O)C2(C)C (centres undefined)	–	·	·	·	·
Cc1cccc(-n2c(C)nc3ccc(Cl)cc3c2=O)c1	–	–	–	–	–
C/C(=N/Nc1ccc([N+](=O)[O-])cc1)c1c[nH]c2ccccc12	–	–	–	34	27
O=C(O)CN1C(=O)/C(=C\c2ccccc2OCc2ccc(Cl)cc2Cl)SC1=S	–	–	–	38	16
Cc1ccc(C(=O)O/N=C(\N)c2ccc(Br)cc2)cc1C	–	–	–	130	42
O=C(N/N=C1/C[C@@H](O)[C@@H](O)[C@@H]2[C@@H]3C(=O)N(c4cccc(Oc5ccccc5)c4)C(=O)[C@H]3CC[C@@H]12)OCc1ccccc1	–[12.9 µM]	·	·	·	·
O=C(COC(=O)c1ccco1)c1ccc(F)cc1	–	–	–	110	55
SMILES	FBPA Giardia inh	LmPK inh	NS1 function inh	Shiga inhibitor	CHX counter
CCNc1c(NC(=O)c2ccc3c(c2)OCO3)c(=O)oc2ccccc12	–	–	–	–	–
C=CCn1c(OCc2ccccc2)n[nH]c1=S	?	–	–	–	–
Oc1ccc(N=Nc2ccc3c(c2)OCCO3)c(O)c1	–	?	–	–	22
Cc1cccc(/C(N)=N/OC(=O)c2ccoc2C)c1	–	–	–	68	38
C#Cc1ccc2c(c1)C(=O)N(C)Cc1c(C(=O)OCCCOC(=O)c3ncn4c3CN(C)C(=O)c3cc(C#C)ccc3-4)ncn1-2	–	·	·	–	–
O=c1c(CCc2ccccc2)nc2cnc(Oc3ccccc3)nc2n1C1CC1	–	·	·	·	·
C=C(C)C1Cc2c(ccc(C(=O)O)c2O)O1 (centres undefined)	–	·	·	·	·
CC(=O)c1ccc(NC(=S)N2CCCC2)cc1	–	–	–	–	18
COC(=O)c1ccc(CSc2nnc(-c3c[nH]c4ccccc34)n2-c2ccccc2)cc1	–	–	–	+	18
COc1ccccc1Nc1nc(-c2ccc3c(c2)NC(=O)CO3)cs1	–	–	–	–	20
C#CCn1cc(/C=N/NC(=O)COc2cccc3cccnc23)c2ccccc21	–	–	–	26	12
Nc1n[nH]c(-c2ccc(F)cc2)n1	–	–	–	–	–
O=C(Nc1ccccc1)OCCCCCOC(=O)Nc1ccccc1	–	–	–	·	–
CN(C)C(=O)c1ccc(-c2cncnc2Nc2ccc(F)cc2)cc1	–	·	·	·	·
COc1cc(-c2coc3cc(O[C@H]4OC(CO)C(O)C(O)C4O)c(OC)c(O)c3c2=O)cc(O)c1OC (some centres undefined)	–	·	·	·	·
COc1cccc(N=Nc2ccc3cccnc3c2O)c1	?	–	–	62	30
c1ccc2c3nnc4n(c-3nc2c1)CCCS4	–	–	–	–	30
COc1ccc(C(=O)NNC(=O)c2ccccn2)cc1	–	1.3µM	–	–	–
Nc1ccccc1-c1nc2ccccc2s1	–	–	–	106	41
CC(NC(=O)CCc1nnc(-c2ccc(-c3ccccc3)cc2)o1)c1nccs1 (centres undefined)	–	–	–	–	14.3
COc1ccc(C(=O)Nc2ccc(-c3ccc(C)o3)cc2)cc1S(=O)(=O)N1CCOCC1	–	–	–	–	19
Cc1ccsc1CN(C)C(=O)CCc1nnc(COc2ccccc2)o1	–	–	–	56	35
CC(=O)c1cccc(NC(=O)CC2CCCC2)c1	–	–	–	–	–
CCn1cc(CN2CCCC(CNS(=O)(=O)c3cccc4cccnc34)C2)cn1 (centres undefined)	·	–	–	–	–
CC(COc1ccc(C(C)C)cc1)NC(=O)c1ccc(Br)o1 (centres undefined)	·	–	–	–	–
SMILES	FBPA Giardia inh	LmPK inh	NS1 function inh	Shiga inhibitor	CHX counter
Cc1ccc2nc(C3CCCCC3)[nH]c2c1	–	–	–	42	38
COc1ccc(NC(=O)COc2cc(O)c3c(c2)OC(C)(C)CC3=O)cc1	–	–	–	–	–
COc1ccc(C(=O)O/N=C(\N)c2ccccc2)cc1OC	–	–	–	91.2	43.7
CCC(C)NC(=O)C1(O)c2ccccc2NC(=O)N1c1ccc(C)c(C)c1 (centres undefined)	–	–	–	–	–
CS(=O)(=O)N1CCC(C(=O)Nc2cccc(Br)c2)CC1	–	–	–	–	–
Cc1ccc(C)n1-c1ccc(C(=O)Nc2ccccc2)cc1	–	–	–	98	34
O=C(c1ccco1)N1CCC2(CCCN(c3ccccc3)C2)CC1	–	·	·	·	·
COc1ccc(Cl)cc1C(=O)O/N=C(\N)c1ccncc1	–	–	–	57.1	–
O=C(NCc1cccnc1)c1ccc([N+](=O)[O-])o1	–	–	–	–	31
O=C1/C(=C/c2ccco2)CCc2ccccc21	–	13µM	–	61	77
O=C(/C=C/c1ccccc1)NC(NC(=S)Nc1cccc2cccnc12)C(Cl)(Cl)Cl (centres undefined)	–	·	·	–	–
COc1ccc(NC(=O)n2ncc3c(C)cccc32)cc1OC	–	–	–	63	36
O=C(Nc1ccc(Oc2ccccc2)nc1)C1CCCCN1Cc1ccc(OCCO)cc1 (centres undefined)	–	–	–	–	22.4
